TMEM16A act – activates or potentiates the mouse TMEM16A chloride channel; 340,000 compounds, 0.3% hits; HEK293 TMEM16A/YFP-H148Q/I152L, iodide quench fluorescence; active compounds read low; B-score at 10 µM; Q8BHY3;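 active = fluorescence-ratio B-score plate-corrected deviation score at least 3 library SD below zero, with starting fluorescence score within 5 deviations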;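 note: channel opened by trigger with iodide after compound preincubation; score built on the fluorescence ratio of max minus min over baseline; more negative score means more quench and so TMEM16A activation or potentiation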
IDE cell activ – activators of human insulin-degrading enzyme in cells; activation, % at 5.96 µM; HEK cells, FAbeta-B cleavage, fluorescence polarization; 0% vehicle, 100% cell-free pure enzyme wells; AID 493087; 340,000 compounds, 0.073% hits; P14735;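 active = activation above the mean of all tested compounds plus 3 SD, set per screening campaign, cut at about 17% in these data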
CHT inh – inhibits the human high affinity choline transporter | CHT-expressing cells, membrane potential dye, choline response; active compounds read low | B-score at 10 µM | 310,000 compounds, 0.86% hits;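 active = B-score over 3 SD under the library average, and starting fluorescence ratio not unusually high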;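 note: choline stimulus applied at its EC90 after an EC20 pre-addition; B-score computed on integrated fluorescence ratio after choline addition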
Target sequence (Q9GZV3 whole entry, looked up): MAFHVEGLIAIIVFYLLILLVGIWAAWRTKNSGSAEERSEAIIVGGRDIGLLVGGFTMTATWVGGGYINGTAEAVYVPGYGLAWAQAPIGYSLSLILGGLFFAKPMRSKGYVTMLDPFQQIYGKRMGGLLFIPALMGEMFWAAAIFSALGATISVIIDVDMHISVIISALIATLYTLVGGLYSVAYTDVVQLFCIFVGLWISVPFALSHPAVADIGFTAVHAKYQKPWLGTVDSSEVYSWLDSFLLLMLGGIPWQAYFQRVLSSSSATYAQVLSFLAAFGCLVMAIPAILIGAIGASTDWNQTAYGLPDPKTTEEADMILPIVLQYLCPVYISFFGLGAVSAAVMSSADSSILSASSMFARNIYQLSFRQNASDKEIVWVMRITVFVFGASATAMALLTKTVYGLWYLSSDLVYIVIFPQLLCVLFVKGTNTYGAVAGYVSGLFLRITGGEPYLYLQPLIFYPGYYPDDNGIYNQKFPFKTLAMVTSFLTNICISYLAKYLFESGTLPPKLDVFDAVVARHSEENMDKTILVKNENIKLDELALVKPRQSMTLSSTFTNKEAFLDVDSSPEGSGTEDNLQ
CHT allo act – allosterically activates the human high affinity choline transporter; CHT-expressing cells, membrane potential dye, choline EC20; active compounds read high; LV-AA mutant CHT in HEK293 cells; Q9GZV3; B-score at 10 µM; 310,000 compounds, 0.49% hits; AID 488977;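 active = initial fluorescence not abnormally high and integrated response B-score, plate-corrected, over 3 SD above library mean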
TMEM16A inh – mouse TMEM16A channel inhibition, primary screen. Q8BHY3. HEK293 TMEM16A/YFP iodide influx fluorescence, ionomycin. normalized B-score (activity score, 25-100; higher = stronger inhibition) at 10 µM. 310,000 compounds, 1.2% hits;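 active = ratio plate-corrected score three or more library SD toward inhibition, starting fluorescence score within five deviations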;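 note: score derived from kinetic fluorescence span divided by baseline fluorescence per well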
IDE inh – cellular human IDE inhibition; P14735; HEK cells, FAbetaB cleavage, fluorescence polarization; inhibition, % at 5.59 µM; 320,000 compounds, 0.41% hits;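 active = percent inhibition above the average of all tested compounds plus 3 SD, set per screening campaign, cut at about 16% in these data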;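 note: IDE supplied by intact live HEK cells; FP after avidin binding of uncleaved biotin substrate so inhibition keeps polarization high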
CHT inh conf – human CHT inhibition, confirmatory screen; shares compounds with CHT inh; CHT activity remaining % of control (active compounds read low), % at 10 µM; 2,400 compounds, 70% hits; AID 493221; CHT-expressing cells, choline membrane potential dye; LV-to-AA substituted CHT, HEK293 cells;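 active = choline transporter activity left, mean of duplicates at 10 µM, below buffer-only control mean minus 3 SD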;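 note: depolarization triggered by choline at its EC90 following an EC20 pre-addition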
HEK293 CHT ctr – counter-screen for CHT inhibitors: effect in parental HEK293 cells; shares compounds with CHT inh; 2,400 compounds, 4% hits; membrane potential dye, choline response; active = decrease or increase beyond buffer ±3SD; membrane potential ratio readout (active if shifted either direction beyond buffer ±3SD; no single direction) at 10 µM;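 note: parental cells lack the transporter so any hit is non-specific; ratio is peak minus trough fluorescence over baseline after EC90 choline challenge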
Each line names hits and unclear results; the compound was inactive in the other large screens (follow-up assays come after a bar, where shown). In the library only some 2.7% were active in any assay of this set; here they are far more common.

CSc1ccccc1OCc1cc(C(=O)N2CCc3c(Cl)cccc3C2)no1	none
CCOC(=O)C(C)Sc1nnc(NC(=O)c2cccc([N+](=O)[O-])c2C)s1 (configuration not stated)	CHT inh -5.2 | CHT inh conf 52% | HEK293 CHT ctr inactive
O=C(OCc1nc2ccsc2c(=O)[nH]1)c1ccc(Cl)s1	CHT inh -11 | CHT inh conf 5.9% | HEK293 CHT ctr inactive
Cn1ccnc1SCC(=O)N1CCN(S(=O)(=O)c2ccccc2)CC1	CHT inh -5 | CHT inh conf inactive | HEK293 CHT ctr inactive
O=[N+]([O-])c1cc(-c2ncccn2)c([N+](=O)[O-])s1	CHT inh -6.3 | CHT inh conf 48% | HEK293 CHT ctr inactive
CC1(C)CC(=O)/C(=C(\O)CCCN2C(=O)c3ccccc3C2=O)C(=NCC(=O)O)C1	CHT inh -5.4 | CHT inh conf inactive | HEK293 CHT ctr inactive
Cc1ccc(NC(=O)Nc2ccc3c(c2)OCO3)cc1F	none
CC(=O)Oc1ccc2nc(-c3ccco3)oc(=O)c2c1	CHT inh -10 | CHT inh conf inactive | HEK293 CHT ctr inactive
CCCC(=O)Nc1nnc(S(=O)(=O)N(CC(C)C)c2ccccc2)s1	none (no result: TMEM16A act)
Cc1cccc(C(=O)NC(=S)NNC(=O)c2cccs2)c1	CHT inh -10 | CHT inh conf 36% | HEK293 CHT ctr inactive
O=c1[nH]c(Cc2cccc(C(F)(F)F)c2)nc2ccccc12	none
CCN1CCN(c2ncnc3scc(-c4ccc(C)cc4)c23)CC1	CHT inh -9.9 | CHT inh conf 22% | HEK293 CHT ctr inactive
CC(C)(C)S(=O)(=O)/C(C#N)=N/Nc1ccc(C#N)cc1	none | CHT inh conf 55% | HEK293 CHT ctr inactive
COc1ccc(-n2c(SCC#N)nc3c(sc(=S)n3-c3ccccc3)c2=O)c(OC)c1	none
COc1ccc(C(O)Cn2ccsc2=NC(C)=O)cc1 (configuration not stated)	none
CSCCC(NC(=O)c1ccccc1Cl)C(=O)NNC(=O)c1ccncc1 (configuration not stated)	none
Cn1c2ccc(F)cc2c2ncn(CCN3CCOCC3)c(=O)c21	none
O=C(CSc1nc2ccc(Cl)cc2[nH]1)NC1CCCC1	none
CCCn1c(=O)c2c(nc3n2CCCN3CCc2ccc(OC)c(OC)c2)n(C)c1=O	CHT inh -5.2 | CHT inh conf 70% | HEK293 CHT ctr inactive
Cc1nnc(SCc2nnc(-c3cccs3)o2)n1C	CHT inh -7 | CHT inh conf inactive | HEK293 CHT ctr inactive

Assay outcomes from PubChem BioAssay.
